Assay outcomes as filed in PubChem BioAssay.
SENP8 block-1: SENP8 protease inhibition; Q96LD8; purified SENP8, Z-RLRGG-aminoluciferin cleavage, luminescence; inhibition, % at 10 µM; hit rate 1.2% among 330,000; in the data active = inhibition above about 50%
PPC-1+TRAIL kill: compounds killing PPC-1 cancer cells with TRAIL present (potentiator screen, no TRAIL-free arm) | PPC-1 cells + TRAIL, ATPLite viability luminescence | cell killing (% activity), % at 4 µM or 5 µM | hit rate 0.41% among 220,000;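 active = cell killing above 50% in the first pass at 4 µM, then a duplicate retest at 5 µM averaging 50% or more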
TRAIL sens C8: caspase-8 TRAIL sensitization; NB7+C8 cells + TRAIL, ATPlite viability luminescence; inhibition (viability loss, TRAIL sensitization), % at 10 µM; hit rate 1% among 360,000;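 active = compounds causing at least 50% loss of cell viability in the single-dose screen, relative to plate controls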
SENP8 block-2: inhibitors of human SENP8 protease. AID 602440. Q96LD8. hit rate 0.64% among 360,000. recombinant SENP8, Nedd8 substrate fluorescence. inhibition, % at 20 µM; in the data active = inhibition mostly above about 40%, no sharp cut-off; inactive = mostly below about 27%
SENP7 inh: inhibitors of human SENP7 protease | Q9BQF6 | recombinant SENP7, Z-RLRGG-aminoluciferin luminescence, 40 min | inhibition, % at 5 µM | hit rate 1.5% among 330,000 | AID 434973;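 active = inhibition above about 50% at the single test dose, limit read from the data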
SENP6 block: blocks the human protease SENP6; Recombinant SENP6 catalytic domain, aminoluciferin luminescence; inhibition, % at 10 µM; hit rate 1.8% among 330,000; AID 2599;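 active = inhibition above about 50% at the single tested dose, limit read from the data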
Target sequence (Q9GZR1 628-1112 limits assumed): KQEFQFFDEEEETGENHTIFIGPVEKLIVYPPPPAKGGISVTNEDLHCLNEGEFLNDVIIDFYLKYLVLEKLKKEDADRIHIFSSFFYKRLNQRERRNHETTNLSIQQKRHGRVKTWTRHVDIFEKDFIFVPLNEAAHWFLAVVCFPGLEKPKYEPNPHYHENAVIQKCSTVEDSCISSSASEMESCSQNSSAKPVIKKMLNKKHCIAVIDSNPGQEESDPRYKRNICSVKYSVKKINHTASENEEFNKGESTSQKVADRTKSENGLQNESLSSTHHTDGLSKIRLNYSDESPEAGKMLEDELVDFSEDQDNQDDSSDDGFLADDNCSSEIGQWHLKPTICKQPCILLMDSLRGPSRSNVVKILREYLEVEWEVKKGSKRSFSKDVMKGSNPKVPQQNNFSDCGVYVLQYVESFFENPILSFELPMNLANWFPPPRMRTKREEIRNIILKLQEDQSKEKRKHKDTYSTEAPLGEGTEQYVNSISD
SENP8 conf-1: confirmation of human SENP8 protease inhibitors; shares compounds with SENP7 inh; AID 488912; hit rate 40% among 6,200; inhibition, % at 12.5 µM; Recombinant SENP8, Z-RLRGG-aminoluciferin luminescence, 60 min;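 active = mean inhibition across replicates above about 50%, limit read from the data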
SENP6 conf: confirmation of human SENP6 protease inhibitors | shares compounds with SENP7 inh | recombinant SENP6, Z-RLRGG-aminoluciferin luminescence | inhibition, % at 12.5 µM | hit rate 58% among 6,200
SENP7 conf: human SENP7 inhibition, confirmed; AID 488917; hit rate 69% among 6,200; shares compounds with SENP7 inh; inhibition, % at 12.5 µM; recombinant SENP7, Z-RLRGG-aminoluciferin luminescence, 40 min
Casp3 SENP sel: caspase-3 inhibition (SENP selectivity assay); shares compounds with SENP7 inh; purified caspase-3, Z-DEVD-aminoluciferin luminescence, 60 min; inhibition, % at 12.5 µM; hit rate 60% among 6,200; AID 488918;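 active = mean inhibition above about 50%, limit read from the data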
SENP luc ctr: counter-screen for SENP inhibitors: luminescence interference; Pre-incubated SENP8/Z-RLRGG-aminoluciferin, luciferase luminescence interference; shares compounds with SENP7 inh; hit rate 39% among 6,200; inhibition, % at 12.5 µM;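 active = mean inhibition above about 50% when retested at one dose, limit read from the data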
SENP8 conf-2: SENP8 (human) inhibition, single concentration confirmation; shares compounds with SENP8 block-2; purified SENP8, Nedd8-AMC/pro-Nedd8 cleavage fluorescence, 30 min; inhibition, % at 25 µM; hit rate 15% among 1,400; AID 624319; in the data active = inhibition mostly above about 39%, no sharp cut-off; inactive = mostly below about 34%
Hits are given with their value; - = inactive; . = no result given. In the library only some 3% were active in any assay of this set; here they are far more common.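 Rule for the calls, unless noted: active = mean inhibition above about 50% in the one-dose retest (limit read from the data); inactive = the rest.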

SMILES	SENP8 block-1	PPC-1+TRAIL kill	TRAIL sens C8	SENP8 block-2	SENP7 inh	SENP6 block	SENP8 conf-2	others
O=C(CCl)Nc1nccs1	-	-	-	-	-	-	.
CC(=O)OC(C)(C)/C=C/C(=O)C(C)(O)C1C(O)CC2(C)C3CC=C4C(CC(O)C(=O)C4(C)C)C3(C)C(=O)CC12C (centres undefined)	.	.	-	-	.	.	.
CCn1c(O)c(N=Nc2ccc(S(=O)(=O)N3CCOCC3)cc2)c(=O)n(CC)c1=S	-	-	-	40	-	-	-
COc1cc(C)c(CN2CC=C(c3ccc(F)cc3)CC2)cc1C	-	.	-	43	-	-	-
COC(=O)C1=C(c2ccc(S(C)(=O)=O)cc2)C[C@@H]2CC[C@H]1N2C(=O)NCC1CC1	-	.	-	-	-	-	.
CC12CC[C@H]3[C@@H](CCC4(O)C[C@H](O)CCC34/C=N/NC(=O)c3ccc(O)cc3)C1(O)CCC2C1=CC(=O)OC1 (some centres undefined)	-	-	-	-	-	-	.
COC(=O)C(O)(c1c(C)[nH]n(-c2ccccc2)c1=O)C(F)(F)F (centres undefined)	-	-	-	63	-	-	87
Cc1nn(C)cc1/C=C1/CC2C3CC=C4CC(O)CCC4(C)C3CCC2(C)C1=O (centres undefined)	-	.	-	47	-	-	-
O=C(c1c[nH]cc1-c1ccccc1)c1cccc2ccccc12	-	-	-	46	-	-	-
CCOC(=O)c1c(N)n(Cc2ccco2)c2nc3ccccc3nc12	-	-	-	-	-	-	.
Cn1c(=O)[nH]c2nncnc2c1=O	-	.	-	78	-	-	90
CCOC(=O)c1cccc(C2=C(CNC(=O)c3cccnc3)[C@H]3CC[C@@H](C2)N3Cc2ccccc2)c1	.	.	-	-	.	.	.
CC(=O)O[C@@]12CO[C@@H]1C[C@H](O)[C@@]1(C)C(=O)[C@H](O)C3=C(C)[C@@H](O)C[C@@](O)([C@@H](OC(=O)c4ccccc4)C12)C3(C)C (some centres undefined)	-	.	-	58	-	-	-
O=[N+]([O-])c1ccc(NC2CCN(Cc3ccccc3)CC2)c2ccncc12	-	.	-	40	-	66	-	SENP8 conf-1=-;SENP6 conf=-;SENP7 conf=-;Casp3 SENP sel=-;SENP luc ctr=-
CCCCn1c(=O)c(C=Nc2cccnc2Cl)c(O)n(CCCCl)c1=O	-	-	-	-	-	-	.
COC1=CC(=O)OC(CCc2ccc3c(c2)OCO3)C1 (centres undefined)	.	.	-	40	.	.	-
CCN(CC)c1ccc(/C=C/[N+](=O)[O-])cc1	-	-	-	-	-	-	.
COc1ccc(C(=O)O)cc1OC	.	.	-	45	.	.	-
C=CCc1ccc(OC)cc1	-	.	-	50	-	-	-
CC1CN(c2ccc([N+](=O)[O-])cc2Cl)CCN1 (centres undefined)	-	-	-	32	-	-	-
O=[N+]([O-])c1ccc(N2CCNCC2)cc1N1CCCCCC1	-	-	-	48	-	-	-
O=C1NC(=O)N(Cc2ccc(F)cc2)C(=O)/C1=C\c1ccc(N2CCCC2)cc1	-	-	-	-	-	-	.
C[C@]12C[C@H](O)[C@@H](O)C[C@@H]1CC[C@@H]1[C@@H]2CC[C@]2(C)C(=O)CC[C@@H]12	.	.	-	49	.	.	-
Cc1cccc(N=C2c3cc([N+](=O)[O-])ccc3-c3c2cc([N+](=O)[O-])cc3[N+](=O)[O-])c1	.	.	-	94	.	.	-
O=[N+]([O-])c1ccc(N2CCCC2)c2ccncc12	-	-	-	53	-	60	-	SENP8 conf-1=-;SENP6 conf=-;SENP7 conf=-;Casp3 SENP sel=-;SENP luc ctr=-
SMILES	SENP8 block-1	PPC-1+TRAIL kill	TRAIL sens C8	SENP8 block-2	SENP7 inh	SENP6 block	SENP8 conf-2	others
O=S(=O)(c1cc(Cl)cc(Cl)c1)N1Cc2cc(N3CCOCC3)ccc2-n2nncc2C1	.	.	-	-	.	.	.
CC(C)COC(=O)c1ccccc1C(=O)OCC(C)C	-	-	-	48	-	-	-
CCOC(=O)Cn1cc([N+](=O)[O-])nc1[N+](=O)[O-]	-	-	-	56	-	-	-
Cc1nn(Cc2c(Cl)cccc2Cl)c(Cl)c1C(=O)O	-	-	-	-	-	-	.
CC(C)[C@H](NC(=O)N1C[C@H]2C[C@@H](C1)c1cccc(=O)n1C2)C(=O)Nc1ccccc1F	-	.	-	47	-	-	-
COc1ccc(-c2cc(C(=O)N3CCC4(CC3)OCCO4)c3ccccc3n2)cc1	-	.	-	-	-	-	.
COP(=O)(OC)C1(Nc2ccc(C)cc2)CCCCC1	-	-	-	-	-	-	.
C=CCn1c(O)c(C(CC)=NCc2ccco2)c(=O)[nH]c1=O	-	-	-	-	-	-	.
O=c1c2ccccc2nc(-c2ccc(Cl)cc2Cl)n1-c1nccs1	-	-	-	-	-	-	.
COc1ccc(-[n+]2c(-c3ccccc3)cc(-c3ccccc3)cc2-c2ccccc2)cc1	-	.	.	.	-	-	.
CCOc1ccc2nc(N=Nc3c(O)[nH]c(=S)[nH]c3=O)sc2c1	-	-	-	40	-	-	-
COc1ccc(C(=O)N2CCC3(CC2)OCCO3)cc1	-	.	-	-	-	-	.
FCCN(CCF)c1cccc(Cl)c1	-	-	.	.	-	-	.
COc1cc2c(c(OC)c1OC)-c1ccc(O)c(=O)cc1[C@@H](N)CC2	-	.	-	53	-	-	-
CN1CCN(c2ccc([N+](=O)[O-])cc2Cl)CC1	-	-	-	-	-	-	.
COc1ccc(-c2ccc3c(c2)CNCc2cnnn2-3)cc1	.	.	-	-	.	.	.
